Reference: PMC9911399, “Two distinct binding modes provide the RNA-binding protein RbFox with extraordinary sequence specificity”
Numbering of substitutions follows the chain as printed; changes in the protein carry UniProt numbers. Over roughly 16,000 sequences, “ka relative to ugcaugu” has its median near 0.096; the highest 2% begin near 0.35. This excerpt belongs to a sample that is enriched for the highest values.

T1: RBFOX1 RRM RbFoxmut (Fox-RRM*) (Homo sapiens, UniProt Q9NWB1 109-208, R118D;E147R;N151S;E152T)
T1 sequence: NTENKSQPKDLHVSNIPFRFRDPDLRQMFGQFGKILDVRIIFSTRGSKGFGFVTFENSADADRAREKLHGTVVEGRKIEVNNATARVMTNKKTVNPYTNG

B1: GCGAAUC (DNA:RNA)
RNA: GGGAGACCGGAAUUCAGAUUGUCCGCGAAUCUUAAAUCCCGUCGUAGCCACCA
DNA 1: CAATCTGAATTCCGGTCTCCC
DNA 2: TGGTGGCTACGACGGGATT
B2: GAUUAAU (DNA:RNA)
RNA: B1 RNA with C26A, G27U, A28U, U30A, C31U
DNA 1: CAATCTGAATTCCGGTCTCCC
DNA 2: TGGTGGCTACGACGGGATT
B3: UUGCUUC (DNA:RNA)
RNA: B1 RNA with G25U, C26U, A28C, A29U
DNA 1: CAATCTGAATTCCGGTCTCCC
DNA 2: TGGTGGCTACGACGGGATT
B4: AGAGUCA (DNA:RNA)
RNA: GGGAGACCGGAAUUCAGAUUGUCCAGAGUCAUUAAAUCCCGUCGUAGCCACCA
DNA 1: CAATCTGAATTCCGGTCTCCC
DNA 2: TGGTGGCTACGACGGGATT
B5: UCCAGUA (DNA:RNA)
RNA: B1 RNA with G25U, G27C, A29G, C31A
DNA 1: CAATCTGAATTCCGGTCTCCC
DNA 2: TGGTGGCTACGACGGGATT
B6: GAAAAUG (DNA:RNA)
RNA: B1 RNA with C26A, G27A, C31G
DNA 1: CAATCTGAATTCCGGTCTCCC
DNA 2: TGGTGGCTACGACGGGATT
B7: GAAUGUC (DNA:RNA)
RNA: B1 RNA with C26A, G27A, A28U, A29G
DNA 1: CAATCTGAATTCCGGTCTCCC
DNA 2: TGGTGGCTACGACGGGATT
B8: GACCGUC (DNA:RNA)
RNA: B1 RNA with C26A, G27C, A28C, A29G
DNA 1: CAATCTGAATTCCGGTCTCCC
DNA 2: TGGTGGCTACGACGGGATT
B9: AAAGCCU (DNA:RNA)
RNA: B4 RNA with G26A, U29C, A31U
DNA 1: CAATCTGAATTCCGGTCTCCC
DNA 2: TGGTGGCTACGACGGGATT
B10: CUAUCCC (DNA:RNA)
RNA: B4 RNA with A25C, G26U, G28U, U29C, A31C
DNA 1: CAATCTGAATTCCGGTCTCCC
DNA 2: TGGTGGCTACGACGGGATT
B11: GAAGAAU (DNA:RNA)
RNA: B4 RNA with A25G, G26A, U29A, C30A, A31U
DNA 1: CAATCTGAATTCCGGTCTCCC
DNA 2: TGGTGGCTACGACGGGATT
B12: GGUUAUG (DNA:RNA)
RNA: B1 RNA with C26G, G27U, A28U, C31G
DNA 1: CAATCTGAATTCCGGTCTCCC
DNA 2: TGGTGGCTACGACGGGATT
B13: GGUUCGG (DNA:RNA)
RNA: B4 RNA with A25G, A27U, G28U, U29C, C30G, A31G
DNA 1: CAATCTGAATTCCGGTCTCCC
DNA 2: TGGTGGCTACGACGGGATT
B14: CGUUCGG (DNA:RNA)
RNA: B4 RNA with A25C, A27U, G28U, U29C, C30G, A31G
DNA 1: CAATCTGAATTCCGGTCTCCC
DNA 2: TGGTGGCTACGACGGGATT
B15: GUUCGGG (DNA:RNA)
RNA: B1 RNA with C26U, G27U, A28C, A29G, U30G, C31G
DNA 1: CAATCTGAATTCCGGTCTCCC
DNA 2: TGGTGGCTACGACGGGATT
B16: CGUUAUG (DNA:RNA)
RNA: B1 RNA with G25C, C26G, G27U, A28U, C31G
DNA 1: CAATCTGAATTCCGGTCTCCC
DNA 2: TGGTGGCTACGACGGGATT
B17: GGGUUCG (DNA:RNA)
RNA: B4 RNA with A25G, A27G, G28U, A31G
DNA 1: CAATCTGAATTCCGGTCTCCC
DNA 2: TGGTGGCTACGACGGGATT
B18: GUCCCGG (DNA:RNA)
RNA: B1 RNA with C26U, G27C, A28C, A29C, U30G, C31G
DNA 1: CAATCTGAATTCCGGTCTCCC
DNA 2: TGGTGGCTACGACGGGATT
B19: CGGUUCG (DNA:RNA)
RNA: B4 RNA with A25C, A27G, G28U, A31G
DNA 1: CAATCTGAATTCCGGTCTCCC
DNA 2: TGGTGGCTACGACGGGATT
B20: GGGGUUC (DNA:RNA)
RNA: B1 RNA with C26G, A28G, A29U
DNA 1: CAATCTGAATTCCGGTCTCCC
DNA 2: TGGTGGCTACGACGGGATT

Each binder was assayed against T1, RBFOX1 RRM RbFoxmut (Fox-RRM*) (assay: EMSA; HiTS-Eq, 1 nM pool, 10 min; buffer printed only for the single-RNA assays: 10 mM Tris pH 7.5, 150 mM NaCl, 3.4 mM EDTA, 0.001% NP-40, 30 C). Settings: tags: His6 N-terminal (pET28a); label: 5' 32P.
Method in brief: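 Purified RbFox RRM, wild type or mutant, was incubated for 10 min in 50 µL with 1 nM of a 5′-radiolabelled RNA pool carrying 7 randomized nucleotides, whose flanks were annealed to DNA oligonucleotides, over a series of increasing protein concentrations. Unbound RNA was resolved on 8% native PAGE, cut out, reverse-transcribed, barcoded by PCR and sequenced on an Illumina HiSeq 2500. Relative association constants were derived from changes in read counts for each RNA species versus the control reaction and normalised to the cognate motif.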
For B1, the binding signal was 0.385 KA relative to UGCAUGU. B2 was tested, and the binding signal was 0.0998 KA relative to UGCAUGU. In the case of B3, the binding signal is reported as 0.157 KA relative to UGCAUGU. For B4, the binding signal was 0.106 KA relative to UGCAUGU. B5 was tested, and the binding signal was 0.135 KA relative to UGCAUGU. B6 was tested, and the binding signal was 0.1 KA relative to UGCAUGU. B7 was tested, and the binding signal was 0.55 KA relative to UGCAUGU. In the case of B8, the binding signal is reported as 0.0863 KA relative to UGCAUGU. B9 was tested, and the binding signal was 0.0705 KA relative to UGCAUGU. For B10, the binding signal was 0.0664 KA relative to UGCAUGU. B11 was tested, and the binding signal was 0.0873 KA relative to UGCAUGU. In the case of B12, the binding signal is reported as 0.585 KA relative to UGCAUGU. With B13 the binding signal was 0.126 KA relative to UGCAUGU. With B14 the binding signal was 0.115 KA relative to UGCAUGU. For B15, the binding signal was 0.0874 KA relative to UGCAUGU. With B16 the binding signal was 0.269 KA relative to UGCAUGU. B17 was tested, and the binding signal was 0.4 KA relative to UGCAUGU. For B18, the binding signal was 0.0859 KA relative to UGCAUGU. For B19, the binding signal was 0.371 KA relative to UGCAUGU. B20 was tested, and the binding signal was 0.239 KA relative to UGCAUGU.
